This note sets out measurements from PubChem BioAssay (NCI).

This is part of a sample that, as a whole, favours compounds with a hit. Of some 83,000 tested, about 20% had one in any assay.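 Each cell line was grown in a 96-well plate and treated with one concentration of compound for 48 hours. Values below 10 were considered active.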 Values without a mark were called inactive. Activity calls are given as the source filed them.

Among the test systems are SR leukemia; RPMI-8226 leukemia; OVCAR-8 ovarian; OVCAR-5 ovarian; OVCAR-4 ovarian; SK-OV-3 ovarian; IGROV1 ovarian; OVCAR-3 ovarian; HS 578T breast; NCI/ADR-RES ovarian; T-47D breast; BT-549 breast; MDA-MB-435 melanoma; SW-620 colon; MCF7 breast; HCT-116 colon; HCC-2998 colon; KM12 colon.
Holding throughout (experiment): NCI-60 one-dose screen, 48 h (100 = growth as untreated, 0 = no growth, -100 = all killed)
Conditions in all cases: 10 µM unless noted

On to `CCOC(=O)c1ccc2c(c1)[n+](=O)c(C(=O)C1CCCS1)c(C(F)(F)F)n2[O-]` (centres undefined), for which the growth with SR leukemia is -42.8% (active); with RPMI-8226 leukemia, -45.3% (active); in the test with OVCAR-8 ovarian it was -36.4% (active); with OVCAR-5 ovarian it was -79.8% (active); with OVCAR-4 ovarian it was -83.3% (active); in the test with SK-OV-3 ovarian, -97.6% (active). Further, the growth in the test with IGROV1 ovarian is -60.3% (active); with OVCAR-3 ovarian it was -96.6% (active); in the test with HS 578T breast it was -10.8% (active); in the test with NCI/ADR-RES ovarian it was -70.4% (active); with T-47D breast, -70.5% (active); in the test with BT-549 breast it was -93.4% (active). The growth in the test with MDA-MB-435 melanoma is -80.5% (active); with SW-620 colon, -82.4% (active); in the test on MCF7 breast, -68.1% (active); in the test with HCT-116 colon, -96.2% (active); with HCC-2998 colon, -89% (active); with KM12 colon, -90.4% (active).
On to `C[C@H]1[C@H]2C3=CC[C@@H]4[C@@]5(C)C/C(=C/c6ccco6)C(=O)C(C)(C)[C@@H]5CC[C@@]4(C)[C@]3(C)CC[C@@]2(C(=O)N2CCOCC2)CC[C@@H]1C`, for which the growth in the test on SR leukemia was 29.4%; in the test with RPMI-8226 leukemia it was 40.4%; in the test on OVCAR-8 ovarian, 54.7%; in the test on OVCAR-5 ovarian, 96.6%; with OVCAR-4 ovarian it was 50.1%; in the test with SK-OV-3 ovarian, 107%. Besides, the growth with IGROV1 ovarian was 56.5%; in the test on OVCAR-3 ovarian, 55.6%; in the test on HS 578T breast it was 77.9%; in the test with NCI/ADR-RES ovarian, 83.1%; in the test with T-47D breast, 32%; in the test on BT-549 breast, 75.8%. In addition, the growth with MDA-MB-435 melanoma is 97.1%; in the test on SW-620 colon, 25.3%; in the test on MCF7 breast, 39.4%; in the test on HCT-116 colon it was 26.9%; with HCC-2998 colon, 90.5%; with KM12 colon, 54.2%.
Consider `N#CCCCCCn1c2ccccc2c2c3c(c4c5ccccc5n(CCCCCC#N)c4c21)C(=O)N(O)C3=O`, for which the growth in the test with SR leukemia was 42.9%; in the test with RPMI-8226 leukemia, 37.7%; with OVCAR-8 ovarian, 69.4%; with OVCAR-5 ovarian, 109%; in the test on OVCAR-4 ovarian, 93.4%; in the test with SK-OV-3 ovarian, 71.2%. The growth is 75.2% in the test on IGROV1 ovarian; 96.1% in the test on OVCAR-3 ovarian; 92.7% with HS 578T breast; 85.9% in the test with NCI/ADR-RES ovarian; 75.7% with T-47D breast; 75% with BT-549 breast. Also, the growth in the test with MDA-MB-435 melanoma is 91.3%; with SW-620 colon, 106%; with MCF7 breast, 72.2%; with HCT-116 colon, 71.3%; in the test on HCC-2998 colon, 80.8%; with KM12 colon, 71.8%.
For the molecule `COc1ccc(-c2c(-c3nc4ccc(N5CCOCC5)cc4[nH]3)[nH]c(C)c2C(C)=O)cc1`, the growth in the test with SR leukemia is 47.8%; in the test with RPMI-8226 leukemia, 3.61% (active); in the test on OVCAR-8 ovarian, 50.5%; in the test with OVCAR-5 ovarian it was 48.2%; with OVCAR-4 ovarian, 45.1%; in the test on SK-OV-3 ovarian, 27.7%. In addition, the growth is 23.8% in the test with IGROV1 ovarian; 46% in the test with OVCAR-3 ovarian; 22.3% in the test with HS 578T breast; 38.7% with NCI/ADR-RES ovarian; 27.3% in the test with T-47D breast; 64.9% with BT-549 breast. Moreover, the growth in the test with MDA-MB-435 melanoma is 29.7%; in the test with SW-620 colon, 63.4%; with MCF7 breast it was 10.8%; with HCT-116 colon, 34.8%; in the test with HCC-2998 colon, 35%; in the test with KM12 colon, 46.5%.
Take `COc1cc(/C=N/NC(=S)NNC(=S)NC2CCCCC2)cc(OC)c1OC`: the growth in the test with SR leukemia is 96.9%; with RPMI-8226 leukemia, 70.1%; with OVCAR-8 ovarian it was 97.8%; in the test on OVCAR-5 ovarian, 106%; in the test on OVCAR-4 ovarian, 86.3%; in the test on SK-OV-3 ovarian, 110%. Moreover, the growth with IGROV1 ovarian was 89.9%; with OVCAR-3 ovarian, 103%; in the test with HS 578T breast, 106%; in the test with NCI/ADR-RES ovarian, 97.5%; in the test on T-47D breast, 69.9%; with BT-549 breast, 105%. The growth in the test on MDA-MB-435 melanoma is 98.8%; with SW-620 colon, 104%; with MCF7 breast it was 92.4%; with HCT-116 colon, 104%; with HCC-2998 colon, 112%; in the test with KM12 colon it was 95.1%.
For the molecule `CC(C)(C)c1ccc(OP(=S)(N/N=C/c2ccccc2O)Oc2ccc(C(C)(C)C)cc2)cc1`, the growth in the test on SR leukemia was 61.6%; with RPMI-8226 leukemia it was 45.8%; in the test with OVCAR-8 ovarian, 82.8%; with OVCAR-5 ovarian, 91.6%; with OVCAR-4 ovarian, 65.1%; in the test with SK-OV-3 ovarian, 65.2%. The growth with IGROV1 ovarian was 63.5%; with OVCAR-3 ovarian it was 47.5%; with HS 578T breast, 94.5%; in the test with NCI/ADR-RES ovarian, 87.8%; in the test on T-47D breast it was 70.2%; with BT-549 breast, 89.5%. Moreover, the growth in the test on MDA-MB-435 melanoma is 72%; in the test with SW-620 colon, 77.7%; in the test with MCF7 breast, 53.8%; in the test on HCT-116 colon, 42.9%; in the test on HCC-2998 colon, 86.2%; in the test with KM12 colon, 67.2%.
With `CC(=O)OC[C@]12CC[C@@H](/C(C)=N/O)[C@@H]1[C@H]1CC[C@@H]3[C@@]4(C)CCCNC(C)(C)[C@@H]4CC[C@@]3(C)[C@]1(C)CC2`, the growth in the test on SR leukemia is 51.8%; with RPMI-8226 leukemia, 49.2%; with OVCAR-8 ovarian, 73.3%; in the test with OVCAR-5 ovarian it was 103%; in the test with OVCAR-4 ovarian, 53.9%; in the test with SK-OV-3 ovarian it was 62.9%. The growth with IGROV1 ovarian is 88.9%; in the test with OVCAR-3 ovarian it was 65.7%; in the test with HS 578T breast, 76%; in the test on NCI/ADR-RES ovarian, 77.4%; with T-47D breast, 47.7%; in the test on BT-549 breast, 66.2%. The growth in the test with MDA-MB-435 melanoma was 81.8%; in the test with SW-620 colon, 80.3%; in the test with MCF7 breast, 57.4%; with HCT-116 colon, 46.5%; in the test on HCC-2998 colon, 95.2%; in the test with KM12 colon, 76.4%.
Turning to `Cc1ccc2c(c1)c1nc3cc(C)c(C)cc3nc1n2CCN(C)C`, the growth with SR leukemia is 6.5% (active); with RPMI-8226 leukemia, 1.96% (active); in the test on OVCAR-8 ovarian it was 18.4%; in the test with OVCAR-5 ovarian it was 20.5%; with OVCAR-4 ovarian it was 33.1%; with SK-OV-3 ovarian, 30.9%. The growth is 6.96% (active) in the test on IGROV1 ovarian; 29.7% with OVCAR-3 ovarian; 50.1% with HS 578T breast; 12.8% with NCI/ADR-RES ovarian; 23.2% in the test with T-47D breast; 50.2% in the test with BT-549 breast. For the same molecule, the growth with MDA-MB-435 melanoma was 16.1%; in the test on SW-620 colon it was 12.5%; in the test on MCF7 breast, -6.81% (active); with HCT-116 colon, 8.95% (active); in the test with HCC-2998 colon, 32.9%; with KM12 colon it was 21.7%.
